In the library only some 3.6% were active in any assay of this set; here they are far more common.
Rango dissoc inh = prevents RanGTP from dissociating the Rango-importin beta complex. O95149+P62826. AID 540253. Biochemical FRET Rango-importin beta, RanGTP-induced dissociation. Potency, µM (series often up to 46.1 µM). 340,000 tested, 0.071% active; calls by dose curve; also: nearly all actives have a fitted effect of over 45% in size
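FRET read at 45 min, room temperature: inhibitors block the CFP/YFP signal rise when RanGTP (0.6 uM Ran, 2 mM GTP, 0.2 uM RCC1) frees Rango (0.1 uM) from importin beta (0.25 uM). Pre-read after 5 min compound exposure flags interference.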
Rango complex inh = inhibitors of Rango-importin beta complex formation | Q14974 | Rango CFP/YFP FRET sensor + importin beta, 45 min | Potency, µM (top dose mostly 92.2 µM) | 340,000 tested, 0.031% active | AID 540263; calls by dose curve; also: nearly all actives have a fitted effect of over 15% in size
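FRET biosensor Rango (snurportin 1 IBB between N-terminal EYFP and C-terminal Cerulean), 50 nM in PBS/1 mM DTT/0.02% Tween-20/0.1% BSA, preincubated 5 min RT with compound; 0.125 microM importin beta added, 45 min RT, CFP/YFP FRET ratio read.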
GCN5L2 inh = GCN5L2 (KAT2A) acetyltransferase inhibition; Potency, µM (doses to about 58.9 µM), hits mostly inhibitors; 390,000 tested, 0.21% active; AID 504327; GCN5L2 HAT assay, ThioGlo1 CoA-SH fluorescence
Target sequence (Q92830 whole entry, looked up): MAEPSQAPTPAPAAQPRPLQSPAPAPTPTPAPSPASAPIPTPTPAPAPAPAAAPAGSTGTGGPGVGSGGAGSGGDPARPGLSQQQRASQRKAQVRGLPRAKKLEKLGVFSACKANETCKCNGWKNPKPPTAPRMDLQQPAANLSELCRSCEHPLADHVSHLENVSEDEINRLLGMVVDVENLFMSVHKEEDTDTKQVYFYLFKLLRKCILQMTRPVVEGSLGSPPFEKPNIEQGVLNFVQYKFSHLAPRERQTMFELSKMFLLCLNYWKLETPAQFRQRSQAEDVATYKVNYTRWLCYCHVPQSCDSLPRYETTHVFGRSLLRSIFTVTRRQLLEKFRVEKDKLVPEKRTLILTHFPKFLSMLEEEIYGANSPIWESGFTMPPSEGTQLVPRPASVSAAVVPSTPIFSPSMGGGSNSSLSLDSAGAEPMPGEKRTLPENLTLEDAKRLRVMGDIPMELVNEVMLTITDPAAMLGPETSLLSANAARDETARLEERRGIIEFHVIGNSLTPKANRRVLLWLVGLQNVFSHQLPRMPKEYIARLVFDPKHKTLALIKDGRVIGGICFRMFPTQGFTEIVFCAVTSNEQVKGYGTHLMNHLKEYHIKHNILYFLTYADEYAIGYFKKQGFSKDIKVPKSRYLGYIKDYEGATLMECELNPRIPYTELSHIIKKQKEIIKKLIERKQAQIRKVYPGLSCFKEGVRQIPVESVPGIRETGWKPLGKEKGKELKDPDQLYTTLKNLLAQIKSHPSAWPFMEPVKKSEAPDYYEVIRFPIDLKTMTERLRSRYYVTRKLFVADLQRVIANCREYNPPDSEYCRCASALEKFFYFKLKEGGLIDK
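Compounds, pin-transferred from DMSO stocks, meet 20nM GCN5L2 for 15 min before the reaction begins with H3(1-25) peptide (75uM) and acetyl-CoA (70uM). Thiol-reactive ThioGlo1 reports CoA release over 20 min at room temperature.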
PLK1 PBD block = inhibitors of human PLK1 polo-box domain binding. Potency, µM, hits mostly inhibitors. Plk1 PBD binding of FITC phosphopeptide, fluorescence polarization. 360,000 tested, 2.8% active; also: series mostly up to about 57 µM; nearly all actives have a fitted effect of over 65% in size
PI5P4K alpha inh = PI5P4K alpha (human) kinase inhibition | P48426 | PI5P4Kalpha enzyme, ADP-Glo luminescence, 60 min; active compounds read low | max response, % | 330,000 tested, 1.2% active; active = max response of -50% or lower; inconclusive = between -30% and -50%; inactive = -30% or higher; also: value at the top dose of about 77 µM
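PI5P4Kalpha ADP-Glo assay; 5 microM ATP final; 60 min RT reaction; HEPES pH 7.4/EGTA/CHAPS, 5% DMSO; controls lacking substrate or enzyme; luminescent end-point.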
VDR inhibitor = inhibitors of human vitamin D receptor. Potency, µM, actives largely listed as inhibitors. 400,000 tested, 0.93% active. AID 504847. VDR-SRC2-3 peptide fluorescence polarization, 2 h
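VDR–SRC2-3 interaction, FP format. Cmpds 23 nl via pintool, brief spin, 2 h ambient incubation.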
Numbers stand for hits; - = inactive; ? = inconclusive; . = not tested or not shown. Unless noted, calls follow the shape of the dose curve; as a rule, active = well fitted curve in the direction sought with a large enough effect; inconclusive = small, poorly fitted or top-dose-only effect, or another doubt; inactive = no such curve, though single readings can be large; an effect the other way counts as inactive or inconclusive.

SMILES	Rango dissoc inh	Rango complex inh	GCN5L2 inh	PLK1 PBD block	PI5P4K alpha inh	VDR inhibitor
O=C(NC1CCCCC1)Oc1cccc2ccccc12	-	-	-	24µM	-	-
CN(C)S(=O)(=O)c1cccc(NC(=O)COC(=O)/C=C/c2ccco2)c1	-	-	-	29.9µM	?	?
O=C(Nc1ccc(Cl)cc1Cl)c1ccc2c(c1)OCCO2	-	-	-	-	-	-
Cc1cc(C)c2c(C)c(C(=O)N3CCC(c4nc5ccccc5s4)CC3)oc2c1	.	.	-	.	.	-
CC(/C=N/n1c(COc2ccccc2)n[nH]c1=S)=C\c1ccco1	-	-	-	21µM	-	-
Cc1ccc(C(NC(=O)N2CCN(C)CC2)C(Cl)Cl)cc1F (stereo not drawn)	-	-	-	-	-	?
COc1cccc(C(=O)NCCSCc2c(F)cccc2Cl)c1	-	-	-	21µM	-	?
CCOc1ccc(NC(=O)Cn2cc(C(=O)CC)c3ccccc32)cc1	-	-	-	?	-	79µM
CC(CSc1n[nH]c(=S)s1)c1ccccc1 (stereo not drawn)	-	-	.	?	-54	-
Cc1cc(Br)ccc1NC(=O)COc1cc(=O)n(C)c2ccccc12	.	.	-	.	.	-
O=C(N/N=C/c1ccccc1)c1ccco1	-	-	-	-	-	-
O=C1NC(=Nc2ccc3ccccc3c2)S/C1=C/c1ccco1	-	?	?	-	-55.4	-
Cc1ccc2nc(CCl)[n+]([O-])c(-c3ccccc3)c2c1	-	-	-	3.4µM	?	?
Cc1ccc(COc2cccc(/C=N/NC(=O)c3nnn(-c4nonc4N)c3C)c2)cc1	-	-	-	-	-	-
O=C(O)CSc1sc(=S)sc1SCC(=O)O	-	-	-	26.7µM	.	-
CCOc1cccc(C=NNc2ccc(S(=O)(=O)Nc3ccccc3C(=O)O)cc2[N+](=O)[O-])c1O	-	-	-	?	?	-
CCOC(=O)C1(Cc2cccc(Cl)c2)CCCN(C(=O)c2ccco2)C1 (stereo not drawn)	-	-	-	13.4µM	-	?
CSc1cccc(NC(=O)c2c(Cl)cnn2C)c1	-	-	.	-	.	-
CCOc1ccccc1C(=O)Nc1c(C(=O)Nc2ccc(F)cc2)oc2ccccc12	.	.	-	.	.	-
O=C1C(Cl)=C(Nc2ccccc2O)C(=O)N1c1ccccc1	-	-	-	8.44µM	.	?
COC(=O)/C=c1/s/c(=C(/C#N)C(=O)N2CCOCC2)n(-c2ccccc2)c1=O	-	-	-	27µM	-	-
Cn1cccc1Cc1nnc(SCC(=O)Nc2ccc(F)cc2)n1-c1ccc(F)cc1	-	-	-	24µM	-	?
Cc1cccc(N=C2NC(=O)/C(=C/C=C/c3ccco3)S2)c1	-	?	-	?	-67.0	?
CCOC(=O)[C@]12Cc3c(cc(OC)c(OC)c3OC)[C@H]1N(CCC(=O)OC)C(=O)c1cc(OC)ccc12	.	.	.	12µM	-	.
CCOC(=O)C1CCN(C(=O)Cn2ncc3c4ccccc4n(Cc4ccc(F)cc4)c3c2=O)CC1	.	.	-	.	.	-
SMILES	Rango dissoc inh	Rango complex inh	GCN5L2 inh	PLK1 PBD block	PI5P4K alpha inh	VDR inhibitor
COc1cc(/C=C2/SC(N)=NC2=O)ccc1Oc1ccc([N+](=O)[O-])cc1[N+](=O)[O-]	-	-	-	-	-	-
COc1ccc(C(=O)NNC(=O)c2ccccn2)cc1	-	-	-	-	-57.5	-
C/[N+]([O-])=C\c1cccc(OCCN2CCN(c3ncc(C(F)(F)F)cc3Cl)CC2)c1	-	-	-	12µM	-	-
CCOc1ccc(NC(=S)Nc2ccc3nsnc3c2)cc1	?	?	-	27µM	-	79µM
CCCCOc1ccc(Cn2c(=O)sc3ccccc32)cc1OC	.	.	-	.	.	-
CC1=CC(=O)C(C(C)C)=C/C1=C(\c1cc(C(C)C)c(OP(=O)(O)O)cc1C)c1ccccc1C(=O)O	-	-	-	?	-	?
O=C1c2ccccc2C(=O)c2[nH]cnc21	-	-	-	-	-	-
Cc1cccc(OCC(=O)Nc2c(C(=O)N3CCN(c4ccccc4)CC3)oc3ccccc23)c1	.	.	-	.	.	-
Cc1cc(C(=O)N2CCCC(N3CCN(c4ccc(F)cc4)CC3)C2)c(C)o1 (stereo not drawn)	-	-	-	26.7µM	-	?
CCOc1ccc(-c2csc(/C(C#N)=C\c3ccc(O)c([N+](=O)[O-])c3)n2)cc1	-	-	?	19µM	?	-
Cc1nc(-c2ccc(F)cc2)sc1CCNC(=O)c1ccco1	.	.	-	.	.	-
CCN=C1S/C(=C\c2cc(Br)c(O)c(OC)c2)C(=O)N1CC	?	?	-	-	-73	-
O=C1O[C@H](CN2CCOCC2)CN1/N=C\c1ccc([N+](=O)[O-])o1	.	.	-	.	.	28µM
Oc1c(C(c2ccccc2Cl)N2CCCC2)sc2nc(-c3ccco3)nn12 (stereo not drawn)	.	.	-	.	.	-
CC(C)(C)c1cc(C(=S)N2CCCC2)cc(C(C)(C)C)c1O	-	-	-	30µM	-	?
COc1ccccc1CNC(=O)CCc1c(C)c2cc3c(C)coc3cc2oc1=O	.	.	-	.	.	-
O=c1c2oc3ccccc3c2n(Cc2ccc(Cl)cc2)c(=O)n1Cc1ccccc1	.	.	-	.	.	-
O=[N+]([O-])c1cc([N+](=O)[O-])c2c(=Nc3ccccc3)n(-c3ccccc3)n(O)c2c1	-	-	?	6µM	?	?
Oc1ccc(C(=S)N2CCCC2)cc1	-	-	?	24µM	-	?
Cc1c(C(=O)Nc2cccc(C#N)c2)sc2nc3n(c(=O)c12)CCCCC3	.	.	-	.	.	-
CCn1c(CSc2nc3ccccc3s2)nnc1SCC(=O)c1ccc(Cl)cc1	-	-	-	2.99µM	-50.7	?
CN1C(=O)c2ccccc2Sc2ccc(NC(=O)NCc3cccc(Cl)c3)cc21	.	.	-	.	.	-
CSc1ccc(C(=O)C2CCCN(C(=O)c3nn(C)c(=O)c4ccccc34)C2)cc1 (stereo not drawn)	-	-	-	24µM	-	-
Cc1ccccc1OCC(=O)Nc1ccc(S(=O)(=O)N(Cc2ccccc2)c2ccccc2)cc1	.	.	-	.	.	-
COc1cc(/C=C2\SC(=O)N(Cc3ccc(Cl)cc3)C2=O)cc([N+](=O)[O-])c1O	-	-	-	24µM	-81	-
COc1ccc(N2CCN(S(=O)(=O)c3ccc4c(c3)CCCN4C(C)=O)CC2)cc1	.	.	-	.	.	-
COc1ccc(C(=O)NCC2(c3ccccc3)CCOCC2)cc1[N+](=O)[O-]	-	-	-	12µM	-	?
O=C(c1cccs1)N(Cc1cccnc1)c1nc2ccc(F)cc2s1	.	.	-	.	.	-
CCn1cc(S(=O)(=O)c2ccc(C)cc2)[nH]c1=O	-	-	-	-	-	-
Cc1cc2c(cc3c(SCc4ccccc4Cl)nnc(C)n32)o1	.	.	-	.	.	-
